According to PubChem BioAssay (NCATS):
Records with an inconclusive call do not appear. Activity calls are given as the source filed them. Calls come from the whole dose curve; as a rule, active = well fitted inhibition curve with a large enough effect; inconclusive = small, poorly fitted or top-dose-only effect; inactive = flat fitted curve, though single readings scatter.

Legend:
[1] = test system: CRL-7250; assay: Cytotoxic Profiling of Annotated Libraries Using Quantitative High-Throughput Screening (AID 1296008); conditions: Five cell lines viability, CellTiter-Glo ATP luminescence, 48-72 h; max response: hits give low values; for max response: % is set by controls: 0 for no effect and ±100 for the full control effect
How it was run: (§1)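 Cytotoxicity was measured as CellTiter-Glo ATP luminescence, read after 10 min at room temperature. Compound treatment of the cells lasted 48 or 72 hr at 37 degrees Celsius in a qHTS format.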

[2] = test system: HEK293; assay: as above; conditions: Five cell lines viability, CellTiter-Glo ATP luminescence, 48-72 h; max response: hits give low values
How it was run: as §1

[3] = test system: HaCat; assay: as above; conditions: Five cell lines viability, CellTiter-Glo ATP luminescence, 48-72 h; max response: hits give low values
How it was run: as §1

[4] = test system: KB-3-1; assay: as above; conditions: Five cell lines viability, CellTiter-Glo ATP luminescence, 48-72 h; max response: hits give low values
How it was run: as §1

[5] = test system: NIH3T3; assay: as above; conditions: Five cell lines viability, CellTiter-Glo ATP luminescence, 48-72 h; max response: hits give low values
How it was run: as §1

[6] = test system: HEK293T; assay: qHTS assay to identify novel small-molecules to repurpose for Merkel cell carcinoma treatment (AID 1296009); conditions: MCC and control cell lines, CellTiter-Glo viability, 72 h; series mostly up to 44.8 µM
How it was run: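 Cell viability measured by CellTiter-Glo following 72 hr compound treatment at 37 degree celsius, with NPC and MIPE libraries tested in 8- and 11-point concentration series.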
Note: nearly all actives have a fitted effect of over 60% in size.

COC(=O)C12C(=O)C(C)=C(O)C1(C)C(C)=CC1C34CCC(OC3=O)C(C)(C)C4CCC12C (stereo not drawn)
inactive: max response [1] -4.32% | outcome [2] | max response [3] 1.85% | max response [4] 6.41% | outcome [5] | Potency [6]

C[C@@H]1O[C@@H](O[C@H]2[C@H](O[C@H]3CC[C@@]4(C)C(CC[C@]5(C)C4CC=C4C6CC(C)(C)CC[C@]6(C(=O)O[C@@H]6O[C@H](CO[C@@H]7O[C@H](CO)[C@@H](O[C@@H]8O[C@@H](C)[C@H](O)[C@@H](O)[C@H]8O)[C@H](O)[C@H]7O)[C@@H](O)[C@H](O)[C@H]6O)CC[C@]45C)[C@]3(C)CO)OC[C@H](O)[C@@H]2O)[C@H](O)[C@H](O)[C@H]1O (stereo partly drawn)
inactive: outcome [1] | outcome [2] | max response [3] -8.43% | max response [4] 4.12% | max response [5] -6.66% | outcome [6] inactive [at 9.27 µM]

C[C@@H]1CCC2C(C)(C)[C@H](O)CC[C@]2(C)[C@@]12Cc1c(O)cc3c(c1O2)CN(CCO)C3=O (stereo partly drawn)
inactive: max response [1] -2.75% | outcome [2] | max response [3] 4.59% | max response [4] 3.58% | max response [5] 1.6% | Potency [6]

Cc1cc(C)c(S(=O)(=O)N(Cc2ccc(-c3cccc(S(C)(=O)=O)c3)cc2)Cc2ccc(C(F)(F)F)o2)c(C)c1
inactive: max response [1] -5.2% | outcome [2] | max response [3] 2.94% | max response [4] -6.43% | outcome [5] | Potency [6]

COc1c(C(CC(C)C)OC(C)=O)ccc(Oc2c(O)cc(C)cc2/C=C/C(C)=O)c1C(=O)O (stereo not drawn)
inactive: max response [1] -10.2% | outcome [2] | max response [3] -7.86% | max response [4] 3.96% | max response [5] -18.3% | Potency [6]

CC(c1c[nH]c2ccccc12)C(O)C(=O)O (stereo not drawn)
inactive: max response [1] -1.71% | outcome [2] | max response [3] -10.2% | outcome [4] | max response [5] 3.62% | Potency [6]

COc1cc2c(cc1O)C1(OC)Cc3ccc4c(c3C1N(C)CC2)OCO4 (stereo not drawn)
inactive: max response [1] -5.51% | outcome [2] | max response [3] -3.77% | max response [4] 9.56% | max response [5] 2.76% | Potency [6]

COc1ccc2c(c1)O[C@H](O[C@@H]1O[C@H](CO)[C@@H](O)[C@H](O)[C@H]1O)C(=O)N2
inactive: outcome [1] | outcome [2] | max response [3] -4.71% | outcome [4] | outcome [5] | Potency [6]

CC1CCC2(C(=O)OC3OC(COC4OC(CO)C(O)C(O)C4O)C(O)C(O)C3O)CCC3(C)C(=CCC4C5(C)CCC(O)C(C)(C(=O)O)C5CCC43C)C2C1(C)O (stereo not drawn)
inactive: outcome [1] | outcome [2] | max response [3] -9.13% | max response [4] 0.532% | outcome [5] | outcome [6] inactive [at 9.27 µM]

CC(=O)N[C@H]1[C@H](O[C@H]2CC[C@@]3(C)C(CC[C@]4(C)C3CC=C3C5CC(C)(C)CC[C@]5(C(=O)O)[C@H](O[C@@H]5O[C@H](CO)[C@@H](O)[C@H](O)[C@H]5O)C[C@]34C)C2(C)C)O[C@H](CO[C@@H]2OC[C@H](O)[C@H](O)[C@H]2O[C@@H]2OC[C@@H](O)[C@H](O)[C@H]2O)[C@@H](O)[C@@H]1O (stereo partly drawn)
inactive: outcome [1] | outcome [2] | max response [3] -15.2% | max response [4] 2.21% | max response [5] -4.54% | outcome [6] inactive [at 9.27 µM]

CC1(C)CCCC2(C)C1C(O)C=C(CO)C2(O)C(=O)O (stereo not drawn)
inactive: max response [1] 3.48% | outcome [2] | max response [3] -13.1% | max response [4] 3.33% | max response [5] 3.08% | Potency [6]

CO[C@@H]1CC[C@H](OC[C@]2(COC(=O)c3ccc(C)[nH]3)[C@H](OC(C)=O)CC[C@@]3(C)[C@@H]4CC=C(C)[C@@H](C5=C(O)C(=O)OC5O)[C@]4(C)CC[C@@H]32)O[C@H]1C (stereo partly drawn)
inactive: outcome [1] | outcome [2] | max response [3] -0.118% | outcome [4] | max response [5] -6.06% | Potency [6]

CC1(C)CC[C@]2(C(=O)O)CC[C@]3(C)C(=CCC4[C@@]5(C)C[C@@H](O)[C@H](O)C(C)(C)C5CC[C@]43C)[C@@H]2[C@@H]1O (stereo partly drawn)
inactive: max response [1] -1.48% | outcome [2] | max response [3] -22.1% | max response [4] 0.492% | max response [5] -12.3% | Potency [6]

COc1ccc(C)c2sc(NC(=O)c3ccncc3)nc12
inactive: outcome [1] | outcome [2] | max response [3] 4.45% | outcome [4] | max response [5] 2.46% | Potency [6]

C=C1CC[C@@H]2[C@](C)(CC[C@H](O)[C@@]2(C)CCC=C(C)C)[C@@H]1Cc1c[nH]c2ccccc12
inactive: max response [1] -8.3% | outcome [2] | max response [3] -2.84% | max response [4] 1.09% | outcome [5] | Potency [6]

COC1=CC(=O)O[C@@H](/C=C/c2ccccc2)[C@@H]1O
inactive: outcome [1] | outcome [2] | max response [3] 4.5% | outcome [4] | outcome [5] | Potency [6]

COc1cc(/C=C/C(=O)OC(C)(C)C(OC2OC(CO)C(O)C(O)C2O)C(=O)OCc2ccc(OC3OC(CO)C(O)C(O)C3O)cc2)ccc1O (stereo not drawn)
inactive: max response [1] -9.61% | outcome [2] | max response [3] 3.1% | max response [4] 5.7% | outcome [5] | Potency [6]

Cc1cc(N2CCCCC2)nc2ccccc12
inactive: max response [1] -12.2% | outcome [2] | max response [3] -14.3% | outcome [4] | outcome [5] | Potency [6]
